The text below walks through data of the antibiotic and cytotoxicity screens of Wong et al. (2023).

Each structure is given as a SMILES string. Hit rate of the full screen: of about 39,000 compounds, about 3,300 (8.5%) were called active. Many of the other results were omitted from the sample, so actives are more common in it than they were.

The test system of this test is HepG2. Briefly: cytotoxicity call (relative viability < 0.9). The following applies: 10 µM.
Regarding `Cc1noc(C)c1NC(=O)Nc1ccc2c(c1)C(=O)N([C@@H](C)CO)C[C@H](C)[C@@H](CN(C)Cc1ccncc1)OCCCC[C@H](C)O2`, the cytotoxicity call is “inactive”.
`CCNC(=O)C[C@@H]1C=C[C@@H](NC(=O)C2CCOCC2)[C@@H](CO)O1`: the cytotoxicity call was “inactive”.
`Cc1noc(C)c1NC(=O)N(C)C[C@@H]1OCCCC[C@@H](C)Oc2ccc(NC(=O)NC3CCCCC3)cc2C(=O)N([C@H](C)CO)C[C@H]1C`: the cytotoxicity call is “inactive”.
Turning to `O=C(C[C@@H]1C=C[C@@H](NC(=O)c2cccnc2)[C@H](CO)O1)NCCN1CCCCC1`, the cytotoxicity call is “inactive”.
For the molecule `CC(=O)c1ccccc1OC[C@@H](O)CN(CCO)CCO`, the cytotoxicity call is “inactive”.
With `Cc1cc(=O)oc2cc(O[C@H]3O[C@@H](CO)[C@@H](O)[C@@H](O)[C@@H]3O)ccc12` the entry was “inactive”; with `COC(=O)[C@H](Cc1ccccc1)N1CC2=C[C@@H](C3CC3)n3c(=O)n(C)c(=O)n3[C@H]2[C@@H]1[C@@H](O)CCn1cc(COc2ccccc2/C=C(C)/C=C/C(=O)NO)nn1`, “inactive”.
In the case of `C[C@@H]1CN([C@H](C)CO)C(=O)c2cccc(NS(=O)(=O)c3ccc(F)cc3)c2O[C@H]1CN(C)Cc1ccc(-c2ccccc2)cc1` it was “active”.
As for `C[C@@H]1CN([C@@H](C)CO)C(=O)c2cc(NC(=O)NC3CCCCC3)ccc2O[C@@H]1CN(C)Cc1ccc(Oc2ccccc2)cc1`, the cytotoxicity call was “active”.
For the molecule `C[C@H]1CN([C@@H](C)CO)C(=O)c2cc(NC(=O)Nc3ccc(F)cc3)ccc2O[C@H]1CN(C)C(=O)Nc1cccc2ccccc12`, the cytotoxicity call is “inactive”.
With `CC(=O)Nc1nc(C(=O)O)cs1` the entry was “inactive”; with `Cc1ccc(S(=O)(=O)Nc2ccc3c(c2)C(=O)N([C@H](C)CO)C[C@@H](C)[C@H](CN(C)C(=O)Nc2ccccc2)OCCCC[C@H](C)O3)cc1`, “inactive”; with `C[C@H](CO)N1C[C@H](C)[C@H](CN(C)C(=O)Nc2ccc(F)cc2)OCCCC[C@H](C)Oc2ccc(NC(=O)C3CCC3)cc2C1=O`, “inactive”.
With `C[C@@H]1CN([C@H](C)CO)C(=O)Cc2cc(NC(=O)Nc3ccc(F)cc3)ccc2O[C@H]1CN(C)Cc1ccc(Oc2ccccc2)cc1`, the cytotoxicity call was “active”.
Take `O=C(C[C@H]1C=C[C@H](NC(=O)C2CC2)[C@H](CO)O1)NCCCN1CCOCC1`: the cytotoxicity call is “inactive”.
For `COCC(=O)Nc1ccc2c(c1)CC(=O)N2`, the cytotoxicity call is “inactive”.
`C[C@@H]1CN([C@@H](C)CO)C(=O)c2cccc(NS(=O)(=O)c3ccc(F)cc3)c2O[C@H]1CN(C)Cc1ccc(-c2ccccc2)cc1`: the cytotoxicity call is “inactive”.
As to `COCCOC(=O)N1C(=O)[C@@]2(c3cc(C#CCNC(N)=O)ccc31)[C@H](C(=O)N1CCc3cc(OC)c(OC)cc3C1)[C@H]1C(=O)O[C@H](c3ccccc3)[C@H](c3ccccc3)N1[C@@H]2c1ccccc1OCCO`, the cytotoxicity call is “inactive”.
As to `C[C@@H]1CN([C@H](C)CO)C(=O)c2cccc(NC(=O)c3ccc(-c4nccs4)cc3)c2O[C@@H]1CN(C)Cc1ccc(C(=O)O)cc1`, the cytotoxicity call was “inactive”.
On to `CC(C)Cc1ccc(C(C)C(=O)O)cc1` (stereo not given), for which the cytotoxicity call is “inactive”.
Turning to `COc1ccc(NC(=O)Nc2ccc3c(c2)C(=O)N([C@H](C)CO)C[C@H](C)[C@H](CN(C)Cc2ccncc2)OCCCC[C@H](C)O3)cc1`, the cytotoxicity call is “inactive”.
With `O=C(Nc1cccc2cccnc12)[C@@H]1[C@H](c2ccc3ccccc3c2)CC(=O)N1C(=O)OCc1ccccc1` the entry was “inactive”.
In the case of `C[C@H](CO)N1C[C@H](C)[C@H](CN(C)S(=O)(=O)c2ccc(F)cc2)Oc2c(NS(=O)(=O)c3ccc(F)cc3)cccc2C1=O` it was “inactive”.
In the case of `C[C@H](CO)N1C[C@H](C)[C@@H](CN(C)Cc2ccc(-c3ccccc3)cc2)Oc2ccc(NC(=O)Cc3ccccc3)cc2C1=O` it was “inactive”.
Consider `CC(C)NC(=O)N(C)C[C@@H]1OCCCC[C@@H](C)Oc2ccc(NC(=O)C3CCCCC3)cc2C(=O)N([C@H](C)CO)C[C@@H]1C`, for which the cytotoxicity call was “inactive”.
As for `C[C@@H]1CCCCO[C@@H](CN(C)CC2CC2)[C@H](C)CN([C@H](C)CO)C(=O)c2cc(NC(=O)Nc3ccc(F)cc3)ccc2O1`, the cytotoxicity call is “inactive”.
`C=C(C)C1CCC2(CO)CCC3(C)C(CCC4C5(C)CCC(O)C(C)(C)C5CCC43C)C12` (stereo not given): the cytotoxicity call is “active”.
As for `NCCCCCCNC(=O)[C@H]1C[C@H]2C(=O)N[C@@H](Cc3ccccc3)C(=O)N2[C@H]1c1cccc(OCCO)c1`, the cytotoxicity call was “inactive”.
Turning to `C=CC1CN2CCC1CC2C(O)c1ccnc2ccc(OC)cc12.O=C(O)C(O)C(O)C(O)C(O)CO` (stereo not given), the cytotoxicity call was “inactive”.
With `CC(C)NC(=O)N(C)C[C@H]1Oc2ccc(NS(=O)(=O)c3ccccc3)cc2CC(=O)N([C@@H](C)CO)C[C@H]1C` the entry was “inactive”; with `C[C@@H]1CN([C@@H](C)CO)C(=O)Cc2cc(NC(=O)Nc3cccc4ccccc34)ccc2O[C@@H]1CN(C)S(=O)(=O)c1cccs1`, “active”; with `CCCCc1oc2ccc(NS(C)(=O)=O)cc2c1C(=O)c1ccc(OCCCN(CCCC)CCCC)cc1`, “active”.
With `O=C(O)[C@]1(O)C[C@H](O)[C@@H](O)[C@@H](O)C1`, the cytotoxicity call was “inactive”.
With `O=C(NC(=O)N1CCOCC1)c1ccc(S(=O)(=O)N2CCOCC2)cc1` the entry was “inactive”; with `C[C@H](CO)N1C[C@H](C)[C@@H](CN(C)Cc2ccc(-c3ccccc3)cc2)Oc2ccc(NC(=O)c3ccncc3)cc2C1=O`, “inactive”.
As to `CCSC(=O)NC1CCCCC1`, the cytotoxicity call was “inactive”.
In the case of `C[C@H](CO)N1C[C@H](C)[C@H](CN(C)C(=O)Cc2ccccn2)Oc2cc(C#Cc3ccccc3)ccc2S1(=O)=O` it was “inactive”; in that of `COCC#Cc1cnc2c(c1)C(=O)N([C@@H](C)CO)C[C@@H](C)[C@@H](CN(C)C(=O)Nc1ccc(OC)cc1)O2`, “inactive”.
For the molecule `O=c1[nH]cc(N2CCCCC2)c(=O)[nH]1`, the cytotoxicity call is “inactive”.
With `C[C@H](CO)N1C[C@H](C)[C@@H](CN(C)Cc2ccc(Cl)c(Cl)c2)Oc2ccc(NS(=O)(=O)c3ccc(F)cc3)cc2C1=O` the entry was “inactive”.
